The supplement of paper PMC12067093, “Discovery and optimisation of a covalent ligand for TRIM25 and its application to targeted protein ubiquitination” (Chemical Science, 2025)
The full data set covers some 21,000 targets. This sample favours those with the largest changes.

Compound: CC1Cc2ccccc2N1C(=O)C1CCCN(C1)C(=O)CCl (mixture of isomers) [TRIM25 ligand 11 (diastereomer mixture)]
Test: probe-labelled cysteine peptide fold change vs DMSO (competition) (log2 fold change); higher = less target engagement (more negative = stronger competition)
Conditions: THP-1, incubation time: 4 h
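Note: competitive chemoproteomic profiling in live THP-1 cells with an iodoacetamide desthiobiotin (IA-DTB) probe, comparing probe-labelled peptide intensities in compound-treated cells against DMSO-treated controls.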

Chain of UniProt Q13813 (Q13813 whole entry, looked up): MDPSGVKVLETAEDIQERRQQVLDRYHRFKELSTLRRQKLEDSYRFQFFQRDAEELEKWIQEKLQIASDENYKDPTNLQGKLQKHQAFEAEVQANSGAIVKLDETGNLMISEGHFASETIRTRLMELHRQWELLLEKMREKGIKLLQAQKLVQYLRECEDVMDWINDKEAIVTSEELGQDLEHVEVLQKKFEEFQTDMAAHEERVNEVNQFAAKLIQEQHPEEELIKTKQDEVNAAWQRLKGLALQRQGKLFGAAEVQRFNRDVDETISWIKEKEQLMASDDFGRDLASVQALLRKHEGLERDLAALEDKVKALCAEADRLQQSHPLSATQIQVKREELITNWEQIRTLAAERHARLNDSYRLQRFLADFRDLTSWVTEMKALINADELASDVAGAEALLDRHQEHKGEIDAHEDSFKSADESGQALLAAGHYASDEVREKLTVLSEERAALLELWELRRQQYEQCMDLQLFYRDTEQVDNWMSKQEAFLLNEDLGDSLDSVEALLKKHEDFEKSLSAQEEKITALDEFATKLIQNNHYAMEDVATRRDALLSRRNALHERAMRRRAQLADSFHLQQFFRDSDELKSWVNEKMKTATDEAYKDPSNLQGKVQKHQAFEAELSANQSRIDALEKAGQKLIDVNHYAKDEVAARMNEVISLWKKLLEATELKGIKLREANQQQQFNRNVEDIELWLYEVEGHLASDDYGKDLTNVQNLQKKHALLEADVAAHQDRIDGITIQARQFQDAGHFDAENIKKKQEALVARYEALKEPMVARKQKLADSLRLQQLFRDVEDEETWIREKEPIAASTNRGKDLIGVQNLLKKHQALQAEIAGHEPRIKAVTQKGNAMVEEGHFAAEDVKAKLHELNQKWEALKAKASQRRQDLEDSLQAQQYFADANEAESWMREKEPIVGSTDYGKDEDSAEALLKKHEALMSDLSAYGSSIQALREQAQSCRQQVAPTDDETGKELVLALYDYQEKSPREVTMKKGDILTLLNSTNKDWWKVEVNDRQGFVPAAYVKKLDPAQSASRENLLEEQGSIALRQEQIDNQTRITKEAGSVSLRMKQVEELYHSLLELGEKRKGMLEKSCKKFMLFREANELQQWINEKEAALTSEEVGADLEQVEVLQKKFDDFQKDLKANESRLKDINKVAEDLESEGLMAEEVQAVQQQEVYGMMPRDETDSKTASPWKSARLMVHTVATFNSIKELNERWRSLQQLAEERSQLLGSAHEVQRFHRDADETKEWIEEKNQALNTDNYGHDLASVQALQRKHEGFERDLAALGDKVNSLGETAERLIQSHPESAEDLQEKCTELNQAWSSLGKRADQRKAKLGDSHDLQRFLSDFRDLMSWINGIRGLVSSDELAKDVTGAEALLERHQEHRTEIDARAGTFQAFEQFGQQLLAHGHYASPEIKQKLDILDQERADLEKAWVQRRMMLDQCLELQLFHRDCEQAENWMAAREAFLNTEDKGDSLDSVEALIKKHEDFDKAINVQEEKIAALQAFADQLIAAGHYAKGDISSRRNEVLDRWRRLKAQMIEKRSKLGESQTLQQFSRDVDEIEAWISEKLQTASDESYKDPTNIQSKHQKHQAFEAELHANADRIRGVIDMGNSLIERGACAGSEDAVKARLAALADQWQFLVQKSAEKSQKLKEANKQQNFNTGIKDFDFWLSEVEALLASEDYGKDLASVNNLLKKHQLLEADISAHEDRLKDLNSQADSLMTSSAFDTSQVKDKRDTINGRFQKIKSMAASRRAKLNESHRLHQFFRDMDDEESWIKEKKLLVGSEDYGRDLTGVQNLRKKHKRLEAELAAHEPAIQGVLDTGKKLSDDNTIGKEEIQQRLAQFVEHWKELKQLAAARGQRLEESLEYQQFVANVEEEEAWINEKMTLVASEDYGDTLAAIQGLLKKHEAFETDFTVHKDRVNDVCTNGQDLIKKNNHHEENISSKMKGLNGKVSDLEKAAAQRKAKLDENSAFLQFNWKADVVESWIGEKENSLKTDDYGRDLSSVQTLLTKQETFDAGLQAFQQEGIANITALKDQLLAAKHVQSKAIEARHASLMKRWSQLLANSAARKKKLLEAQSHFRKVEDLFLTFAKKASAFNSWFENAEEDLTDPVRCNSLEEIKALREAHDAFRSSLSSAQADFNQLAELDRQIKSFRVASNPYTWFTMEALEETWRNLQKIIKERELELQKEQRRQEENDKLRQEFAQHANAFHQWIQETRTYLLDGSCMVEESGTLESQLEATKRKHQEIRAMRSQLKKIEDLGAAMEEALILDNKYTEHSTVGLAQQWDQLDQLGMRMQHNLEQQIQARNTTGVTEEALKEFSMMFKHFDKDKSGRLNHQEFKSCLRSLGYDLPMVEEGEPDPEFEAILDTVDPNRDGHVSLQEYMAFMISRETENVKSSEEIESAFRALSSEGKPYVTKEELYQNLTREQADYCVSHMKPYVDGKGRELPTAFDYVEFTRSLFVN
Chain of UniProt Q96B97 (Q96B97 whole entry, looked up): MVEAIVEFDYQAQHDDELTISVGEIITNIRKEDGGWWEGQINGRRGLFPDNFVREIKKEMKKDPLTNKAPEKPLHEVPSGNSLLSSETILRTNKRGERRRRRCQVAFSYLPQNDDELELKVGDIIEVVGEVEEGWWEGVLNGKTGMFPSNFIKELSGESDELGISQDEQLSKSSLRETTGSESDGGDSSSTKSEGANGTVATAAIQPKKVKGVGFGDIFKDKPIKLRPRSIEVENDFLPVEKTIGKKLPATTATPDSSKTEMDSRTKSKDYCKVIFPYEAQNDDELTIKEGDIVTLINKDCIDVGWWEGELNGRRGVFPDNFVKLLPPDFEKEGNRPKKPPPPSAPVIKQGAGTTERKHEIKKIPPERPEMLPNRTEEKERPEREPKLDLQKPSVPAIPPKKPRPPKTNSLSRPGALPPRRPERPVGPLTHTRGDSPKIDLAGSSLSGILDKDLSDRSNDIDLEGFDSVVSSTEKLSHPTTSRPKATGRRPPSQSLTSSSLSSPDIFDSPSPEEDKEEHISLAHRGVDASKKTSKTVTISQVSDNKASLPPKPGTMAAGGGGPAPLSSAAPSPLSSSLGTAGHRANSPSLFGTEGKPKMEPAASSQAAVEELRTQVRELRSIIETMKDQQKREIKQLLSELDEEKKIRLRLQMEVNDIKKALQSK
Chain of UniProt Q9UHB9 (Q9UHB9 whole entry, looked up): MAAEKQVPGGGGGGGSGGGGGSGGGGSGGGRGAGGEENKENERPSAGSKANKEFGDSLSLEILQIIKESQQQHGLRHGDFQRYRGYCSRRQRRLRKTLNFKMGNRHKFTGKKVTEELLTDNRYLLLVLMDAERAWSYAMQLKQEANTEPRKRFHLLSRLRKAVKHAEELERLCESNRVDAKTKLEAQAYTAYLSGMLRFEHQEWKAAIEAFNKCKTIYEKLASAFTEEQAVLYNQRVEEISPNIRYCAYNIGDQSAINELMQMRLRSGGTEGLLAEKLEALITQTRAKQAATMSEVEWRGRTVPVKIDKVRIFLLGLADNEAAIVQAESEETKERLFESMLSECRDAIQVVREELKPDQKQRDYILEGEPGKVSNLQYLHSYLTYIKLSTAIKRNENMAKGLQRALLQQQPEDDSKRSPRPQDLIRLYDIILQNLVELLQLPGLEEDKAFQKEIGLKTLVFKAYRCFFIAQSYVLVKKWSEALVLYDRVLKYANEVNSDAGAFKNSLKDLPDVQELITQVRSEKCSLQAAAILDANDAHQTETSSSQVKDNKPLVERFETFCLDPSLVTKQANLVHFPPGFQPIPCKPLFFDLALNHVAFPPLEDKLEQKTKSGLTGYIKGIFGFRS
Chain of UniProt Q5VZM2 (Q5VZM2 whole entry, looked up): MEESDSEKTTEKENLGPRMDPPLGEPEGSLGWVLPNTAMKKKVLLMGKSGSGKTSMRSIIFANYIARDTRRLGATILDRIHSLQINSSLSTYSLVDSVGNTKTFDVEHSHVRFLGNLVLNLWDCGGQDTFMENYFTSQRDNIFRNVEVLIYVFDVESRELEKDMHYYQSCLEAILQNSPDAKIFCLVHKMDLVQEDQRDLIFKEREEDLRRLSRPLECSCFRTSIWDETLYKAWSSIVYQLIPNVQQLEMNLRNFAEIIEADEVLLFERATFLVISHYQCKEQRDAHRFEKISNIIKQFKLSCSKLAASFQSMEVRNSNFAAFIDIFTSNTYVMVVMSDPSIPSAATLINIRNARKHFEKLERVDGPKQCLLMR
Chain of UniProt P09234 (P09234 whole entry, looked up): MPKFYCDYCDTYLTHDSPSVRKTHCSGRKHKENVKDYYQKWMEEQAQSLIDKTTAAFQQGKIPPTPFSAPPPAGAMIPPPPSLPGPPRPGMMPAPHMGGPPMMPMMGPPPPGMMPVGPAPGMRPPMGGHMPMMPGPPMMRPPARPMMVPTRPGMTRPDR
Chain of UniProt O15270 (O15270 whole entry, looked up): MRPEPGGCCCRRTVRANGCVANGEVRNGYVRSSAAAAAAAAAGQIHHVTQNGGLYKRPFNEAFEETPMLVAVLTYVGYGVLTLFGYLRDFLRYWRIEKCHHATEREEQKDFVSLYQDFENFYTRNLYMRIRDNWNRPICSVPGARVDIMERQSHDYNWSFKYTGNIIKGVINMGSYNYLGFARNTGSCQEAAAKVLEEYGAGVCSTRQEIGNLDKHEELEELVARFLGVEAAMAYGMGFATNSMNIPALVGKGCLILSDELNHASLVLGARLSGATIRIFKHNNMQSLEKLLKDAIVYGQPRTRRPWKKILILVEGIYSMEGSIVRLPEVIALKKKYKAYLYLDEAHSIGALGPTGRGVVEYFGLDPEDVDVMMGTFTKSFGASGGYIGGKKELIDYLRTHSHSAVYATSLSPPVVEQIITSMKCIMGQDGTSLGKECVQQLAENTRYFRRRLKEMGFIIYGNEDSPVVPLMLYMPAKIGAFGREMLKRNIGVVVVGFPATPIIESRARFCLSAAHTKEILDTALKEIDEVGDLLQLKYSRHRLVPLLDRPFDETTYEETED

With “SNRPC_P09234_25_KTHCSGR (UniProt P09234)” the “probe-labelled cysteine peptide fold change” value (10 µM) was -0.332 and the “probe-labelled cysteine peptide fold change” value (50 µM) was -0.766.
With “SPTAN1_Q13813_1622_GACAGSEDAVK (UniProt Q13813)” the “probe-labelled cysteine peptide fold change” value (10 µM) was -0.135 and the “probe-labelled cysteine peptide fold change” value (50 µM) was -0.00186.
In the case of “RPS6KA1_Q15418_432_ETIGVGSYSECKR (UniProt Q15418)”, the “probe-labelled cysteine peptide fold change” value (10 µM) is reported as 0.185 and the “probe-labelled cysteine peptide fold change” value (50 µM) is reported as -0.833.
For “SMARCB1_Q12824_167_TFPLCFDDHDPAVIHENASQPEVLVPIRLDMEIDGQKLR (UniProt Q12824)”, the “probe-labelled cysteine peptide fold change” value (10 µM) was -0.0714 and the “probe-labelled cysteine peptide fold change” value (50 µM) was 0.0299.
With “SPAG1_Q07617_825_EACAHLLAITAPK (UniProt Q07617)” the “probe-labelled cysteine peptide fold change” value (10 µM) was -0.0823 and the “probe-labelled cysteine peptide fold change” value (50 µM) was -0.0988.
For “RRP12_Q5JTH9_102_SSGTFLSGLSDCTNVTFSK (UniProt Q5JTH9)”, the “probe-labelled cysteine peptide fold change” value (10 µM) was 0.0888 and the “probe-labelled cysteine peptide fold change” value (50 µM) was 0.0733.
“SAMD9_Q5K651_975+979_TEVIECGNYCGVR (UniProt Q5K651)” was tested, and the “probe-labelled cysteine peptide fold change” value (10 µM) was 0.388 and the “probe-labelled cysteine peptide fold change” value (50 µM) was 0.22.
In the case of “SCAF11_Q99590_566_VYQPVSCPLSDLSENVESVVNEEK (UniProt Q99590)”, the “probe-labelled cysteine peptide fold change” value (10 µM) is reported as -0.0494 and the “probe-labelled cysteine peptide fold change” value (50 µM) is reported as -0.138.
“SLC1A5_Q15758_467_SCTVLNVEGDALGAGLLQNYVDR (UniProt Q15758)” was tested, and the “probe-labelled cysteine peptide fold change” value (10 µM) was -0.0169 and the “probe-labelled cysteine peptide fold change” value (50 µM) was 0.588.
“SP1_P08047_633_KQHICHIQGCGK (UniProt P08047)” was tested, and the “probe-labelled cysteine peptide fold change” value (10 µM) was -0.185 and the “probe-labelled cysteine peptide fold change” value (50 µM) was -0.216.
In the case of “SNX18_Q96RF0-2_570_CNTISFATLAEIHHFHQIR (UniProt Q96RF0)”, the “probe-labelled cysteine peptide fold change” value (10 µM) is reported as 0.155 and the “probe-labelled cysteine peptide fold change” value (50 µM) is reported as 0.111.
In the case of “SLC25A16_P16260_246_THVNLLCGGVAGAIAQTISYPFDVTR (UniProt P16260)”, the “probe-labelled cysteine peptide fold change” value (10 µM) is reported as 0.365 and the “probe-labelled cysteine peptide fold change” value (50 µM) is reported as 0.384.
For “RRAGB_Q5VZM2_185_IFCLVHK (UniProt Q5VZM2)”, the “probe-labelled cysteine peptide fold change” value (10 µM) was 0.162 and the “probe-labelled cysteine peptide fold change” value (50 µM) was 0.183.
In the case of “SMU1_Q2TAY7_219_SHVECAR (UniProt Q2TAY7)”, the “probe-labelled cysteine peptide fold change” value (10 µM) is reported as 0.194 and the “probe-labelled cysteine peptide fold change” value (50 µM) is reported as 0.11.
With “SMG7_Q92540_537_NLSNNCDTGEKPVVTFK (UniProt Q92540)” the “probe-labelled cysteine peptide fold change” value (10 µM) was -0.036 and the “probe-labelled cysteine peptide fold change” value (50 µM) was -0.226.
With “SON_P18583_2070_ANAAAMCAK (UniProt P18583)” the “probe-labelled cysteine peptide fold change” value (10 µM) was 0.0129 and the “probe-labelled cysteine peptide fold change” value (50 µM) was -0.103.
In the case of “SLX4_Q8IY92_786_FGVSELVHLCEQVPIATDSEGKPWEEK (UniProt Q8IY92)”, the “probe-labelled cysteine peptide fold change” value (10 µM) is reported as 0.00222 and the “probe-labelled cysteine peptide fold change” value (50 µM) is reported as 0.116.
“SPTLC2_O15270_99_CHHATER (UniProt O15270)” was tested, and the “probe-labelled cysteine peptide fold change” value (10 µM) was 0.261 and the “probe-labelled cysteine peptide fold change” value (50 µM) was 0.971.
For “SAFB2_Q14151_224_ILDILGETCK<|>SAFB_Q15424_225_ILDILGETCK (UniProt Q15424+Q14151)”, the “probe-labelled cysteine peptide fold change” value (10 µM) was -0.021 and the “probe-labelled cysteine peptide fold change” value (50 µM) was -0.165.
In the case of “RSPRY1_Q96DX4_190_LTEILNLNGEVACQDSSHPAK (UniProt Q96DX4)”, the “probe-labelled cysteine peptide fold change” value (10 µM) is reported as -0.258 and the “probe-labelled cysteine peptide fold change” value (50 µM) is reported as -0.129.
“SACS_Q9NZJ4_3694_QCDVLQLLWTSCPILPEK (UniProt Q9NZJ4)” was tested, and the “probe-labelled cysteine peptide fold change” value (10 µM) was -0.00918 and the “probe-labelled cysteine peptide fold change” value (50 µM) was -0.0315.
“SMARCA2_P51531_1016_ICNHPYMFQHIEESFAEHLGYSNGVINGAELYR (UniProt P51531)” was tested, and the “probe-labelled cysteine peptide fold change” value (10 µM) was -0.0517 and the “probe-labelled cysteine peptide fold change” value (50 µM) was -0.116.
For “SMU1_Q2TAY7_416_NPEHFVVCNR (UniProt Q2TAY7)”, the “probe-labelled cysteine peptide fold change” value (10 µM) was -0.00322 and the “probe-labelled cysteine peptide fold change” value (50 µM) was 0.0655.
“RPS2_P15880_222_KLLMMAGIDDCYTSAR (UniProt P15880)” was tested, and the “probe-labelled cysteine peptide fold change” value (10 µM) was -0.59 and the “probe-labelled cysteine peptide fold change” value (50 µM) was -0.607.
For “SH3KBP1_Q96B97_301_DCIDVGWWEGELNGRR (UniProt Q96B97)”, the “probe-labelled cysteine peptide fold change” value (10 µM) was -0.0866 and the “probe-labelled cysteine peptide fold change” value (50 µM) was -0.063.
In the case of “SEPHS2_Q99611_377_FGLLQGTSAETSGGLLICLPR (UniProt Q99611)”, the “probe-labelled cysteine peptide fold change” value (10 µM) is reported as 0.196 and the “probe-labelled cysteine peptide fold change” value (50 µM) is reported as -0.657.
In the case of “SP110_Q9HB58_327_DDSTCNSTVETR (UniProt Q9HB58)”, the “probe-labelled cysteine peptide fold change” value (10 µM) is reported as 0.0292 and the “probe-labelled cysteine peptide fold change” value (50 µM) is reported as -0.106.
With “RRM1_P23921_218_WFTHASPTLFNAGTNRPQLSSCFLLSMKDDSIEGIYDTLK (UniProt P23921)” the “probe-labelled cysteine peptide fold change” value (10 µM) was 0.111 and the “probe-labelled cysteine peptide fold change” value (50 µM) was 0.0345.
For “RRP8_O43159_451_AQLSGLQLQPCLYK (UniProt O43159)”, the “probe-labelled cysteine peptide fold change” value (10 µM) was 0.0693 and the “probe-labelled cysteine peptide fold change” value (50 µM) was -0.167.
“SRD5A3_Q9H8P0_238_AGVVIHCNHR (UniProt Q9H8P0)” was tested, and the “probe-labelled cysteine peptide fold change” value (10 µM) was 0.00183 and the “probe-labelled cysteine peptide fold change” value (50 µM) was -0.036.
In the case of “SND1_Q7KZF4_96_EVCFTIENK (UniProt Q7KZF4)”, the “probe-labelled cysteine peptide fold change” value (10 µM) is reported as 0.00729 and the “probe-labelled cysteine peptide fold change” value (50 µM) is reported as 0.0683.
In the case of “SLC25A10_Q9UBX3_69_TDGILALYSGLSASLCR (UniProt Q9UBX3)”, the “probe-labelled cysteine peptide fold change” value (10 µM) is reported as 0.0966 and the “probe-labelled cysteine peptide fold change” value (50 µM) is reported as 0.615.
For “SPCS2_Q15005_17+26_SGGSGGCSGAGGASNCGTGSGR (UniProt Q15005)”, the “probe-labelled cysteine peptide fold change” value (10 µM) was -0.266 and the “probe-labelled cysteine peptide fold change” value (50 µM) was -0.603.
For “RTN3_O95197-3_46_SCSSSCAVHDLIFWR (UniProt O95197)”, the “probe-labelled cysteine peptide fold change” value (10 µM) was -0.00795 and the “probe-labelled cysteine peptide fold change” value (50 µM) was -0.919.
For “SRP68_Q9UHB9_173_LCESNR (UniProt Q9UHB9)”, the “probe-labelled cysteine peptide fold change” value (10 µM) was 0.14 and the “probe-labelled cysteine peptide fold change” value (50 µM) was 0.559.
With “SASS6_Q6UVJ0_94_FIDLLQQCTQEHAK (UniProt Q6UVJ0)” the “probe-labelled cysteine peptide fold change” value (10 µM) was 0.0471 and the “probe-labelled cysteine peptide fold change” value (50 µM) was 0.0533.
For “SMARCC1_Q92922_761_VDPTYGLESSCIAGTGPDEPEKLEGAEEEK (UniProt Q92922)”, the “probe-labelled cysteine peptide fold change” value (10 µM) was -0.397 and the “probe-labelled cysteine peptide fold change” value (50 µM) was -0.234.
